Our source for the Potency and outcome values is PubChem BioAssay (Tox21).

Assay [1] in a line: qHTS assay to identify small molecule antagonists of the peroxisome proliferator-activated receptor gamma (PPARg) signaling pathway - cell viability counter screen (AID 743194). Also: nearly all actives have a fitted effect of over 55% in size. To be noted: Potency: co-treated with 50 nM rosiglitazone unless noted. In outline:
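Cytotoxicity counter screen in PPARg-bla HEK293H cells, same wells as reporter assay. Compounds plus 50 nM rosiglitazone (final) for 17 h at 37 C, then viability read by CellTiter-Glo luminescence.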

The nature of assay [2]: qHTS assay for small molecule agonists of the antioxidant response element (ARE) signaling pathway (AID 743202; active = well fitted activation curve with a large enough effect in the signal ratio in the repeat runs, not every such curve was filed as active; the % refers to the signal ratio; also: potency is read from the fitted curve at half-maximal effect). The gist of the method: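 ARE-bla HepG2 cells (beta-lactamase reporter under the antioxidant response element), plated 5 hours, then exposed to compounds 16 hours at 37 C. LiveBLAzer B/G FRET substrate added for 2 hours at room temperature; fluorescence intensity read.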
In general terms: qHTS replaces the single test concentration by a dilution series.

The nature of assay [3]: qHTS assay for small molecule agonists of the antioxidant response element (ARE) signaling pathway - cell viability counter screen (AID 743203; calls by dose curve; also: nearly all actives have a fitted effect of over 55% in size). In outline:
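Following 16 hrs of compound treatment at 37C, HepG2 cells with an ARE-controlled beta-lactamase gene were lysed with CellTiter-Glo. Luminescence was read after 30 min at room temperature.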

The nature of assay [4]: qHTS assay for small molecule activators of the heat shock response signaling pathway - cell viability counter screen (AID 743209). Also: nearly all actives have a fitted effect of over 50% in size. In outline:
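Readout: CellTiter-Glo luminescence, 30 min at room temperature. System: HSE-bla HeLa cells, 1500/well, plated overnight. Treatment: compounds in DMSO, 5 h at 37 C.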

Assay [5] is described as follows: qHTS assay for small molecule activators of the heat shock response signaling pathway (AID 743210; active = well fitted activation curve with a large enough effect in the signal ratio in the repeat runs, with a control signal flat, not every such curve was filed as active; the % refers to the signal ratio; also: series mostly up to about 63 µM). In outline: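 HSE-bla HeLa cells (beta-lactamase reporter under heat shock response elements), plated overnight, then exposed to compounds 5 h at 37 C; LiveBLAzer B/G FRET substrate added, 2.5 h at room temperature, fluorescence intensity read.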
Assay [6] can be described thus: qHTS assay to identify small molecule agonists of the peroxisome proliferator-activated receptor delta (PPARd) signaling pathway - cell viability counter screen (AID 743211). Also: nearly all actives have a fitted effect of over 55% in size. The gist of the method:
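Viability was measured as CellTiter-Glo luminescence (30 min, room temperature) in the same wells as the beta-lactamase readout. GeneBLAzer PPARd UAS-bla HEK293H cells received compound after 5 h plating and were incubated 17 h at 37 C.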

For assay [7], the target named is Bile acid receptor (Homo sapiens) (UniProt Q96RI1). As to the kind of experiment: qHTS assay to identify small molecule antagonists of the farnesoid-X-receptor (FXR) signaling pathway (AID 743217; active = well fitted inhibition curve with a large enough effect in the signal ratio in the repeat runs, not every such curve was filed as active; the % refers to the signal ratio). In outline:
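GeneBLAzer FXR-UAS-bla HEK 293T, CDCA-stimulated (50 uM final). Compound treatment 16 h, 37 °C. Detection: beta-lactamase cleavage of B/G FRET substrate, fluorescence.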

Assay [8] in a line: qHTS assay to identify small molecule agonists of the farnesoid-X-receptor (FXR) signaling pathway - cell viability counter screen (AID 743218). Also: nearly all actives have a fitted effect of over 45% in size. In outline:
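Parallel cytotoxicity test: compound-treated (16 h, 37 C) HEK 293T FXR-bla reporter cells were lysed with CellTiter-Glo and luminescence recorded.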

Assay [9] has as its target Bile acid receptor (Homo sapiens) (UniProt Q96RI1). As to the kind of experiment: qHTS assay to identify small molecule agonists of the farnesoid-X-receptor (FXR) signaling pathway (AID 743220; active = well fitted activation curve with a large enough effect in the signal ratio in the repeat runs, not every such curve was filed as active; the % refers to the signal ratio). The gist of the method:
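Beta-lactamase reporter under UAS control in GeneBLAzer FXR HEK 293T cells (5000/well) measured with LiveBLAzer FRET substrate after 2 h at room temperature. Compound exposure lasted 16 h at 37C.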

Assay [10] can be described thus: qHTS assay to identify small molecule antagonists of the farnesoid-X-receptor (FXR) signaling pathway - cell viability counter screen (AID 743221; active = well fitted cell-killing curve with a large enough effect in the repeat runs, not every such curve was filed as active; also: nearly all actives have a fitted effect of over 50% in size). The gist of the method: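 Cytotoxicity counter screen run in the FXR-bla reporter wells: HEK 293T cells exposed to compound with 50 uM (final) chenodeoxycholic acid for 16 h, 37 C, then viability measured by CellTiter-Glo luminescence after 30 min, room temperature.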

Assay [11] deals with Vitamin D3 receptor (Homo sapiens) (UniProt P11473). Briefly: qHTS assay to identify small molecule agonists of the vitamin D receptor (VDR) signaling pathway (AID 743222; calls by dose curve). The gist of the method:
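In VDR-bla cells, compound-induced beta-lactamase expression is quantified by FRET substrate fluorescence. Treatment lasts 16 h at 37C; substrate develops 2 h at room temperature.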

The target is the same in assay [12]. Briefly: qHTS assay to identify small molecule antagonists of the vitamin D receptor (VDR) signaling pathway (AID 743223; active = well fitted inhibition curve with a large enough effect in the signal ratio in the repeat runs, not every such curve was filed as active; the % refers to the signal ratio). The gist of the method:
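Antagonist mode: compound added to VDR-bla cells alongside agonist 1alpha,25-dihydroxyvitamin D3 (3 nM final), incubation 16 h at 37C. Read-out is LiveBLAzer FRET fluorescence, 2 h at room temperature.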

A short description of assay [13]: qHTS assay to identify aromatase inhibitors - cell viability counter screen (AID 743084).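 Also: cells stimulated with testosterone during compound exposure; nearly all actives have a fitted effect of over 55% in size.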 Also: potency is read from the fitted curve at half-maximal effect.
For assay [14], the target named is Aryl hydrocarbon receptor (Homo sapiens) (UniProt P35869). Briefly: qHTS assay to identify small molecule that activate the aryl hydrocarbon receptor (AhR) signaling pathway (AID 743085).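 Also: HG2L7.5c1 human HepG2 liver cells with stably integrated DRE-driven firefly reporter; series mostly up to about 70 µM; nearly all actives have a fitted effect of over 15% in size.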 In outline: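 Luminescence (ONE-Glo) from a dioxin-responsive-element luciferase reporter in HG2L7.5c1 HepG2 cells after 24 hr compound exposure at 37C; viability measured by CellTiter-Fluor fluorescence beforehand.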
Aryl hydrocarbon receptor (Homo sapiens), sequence (P35869 whole entry, looked up): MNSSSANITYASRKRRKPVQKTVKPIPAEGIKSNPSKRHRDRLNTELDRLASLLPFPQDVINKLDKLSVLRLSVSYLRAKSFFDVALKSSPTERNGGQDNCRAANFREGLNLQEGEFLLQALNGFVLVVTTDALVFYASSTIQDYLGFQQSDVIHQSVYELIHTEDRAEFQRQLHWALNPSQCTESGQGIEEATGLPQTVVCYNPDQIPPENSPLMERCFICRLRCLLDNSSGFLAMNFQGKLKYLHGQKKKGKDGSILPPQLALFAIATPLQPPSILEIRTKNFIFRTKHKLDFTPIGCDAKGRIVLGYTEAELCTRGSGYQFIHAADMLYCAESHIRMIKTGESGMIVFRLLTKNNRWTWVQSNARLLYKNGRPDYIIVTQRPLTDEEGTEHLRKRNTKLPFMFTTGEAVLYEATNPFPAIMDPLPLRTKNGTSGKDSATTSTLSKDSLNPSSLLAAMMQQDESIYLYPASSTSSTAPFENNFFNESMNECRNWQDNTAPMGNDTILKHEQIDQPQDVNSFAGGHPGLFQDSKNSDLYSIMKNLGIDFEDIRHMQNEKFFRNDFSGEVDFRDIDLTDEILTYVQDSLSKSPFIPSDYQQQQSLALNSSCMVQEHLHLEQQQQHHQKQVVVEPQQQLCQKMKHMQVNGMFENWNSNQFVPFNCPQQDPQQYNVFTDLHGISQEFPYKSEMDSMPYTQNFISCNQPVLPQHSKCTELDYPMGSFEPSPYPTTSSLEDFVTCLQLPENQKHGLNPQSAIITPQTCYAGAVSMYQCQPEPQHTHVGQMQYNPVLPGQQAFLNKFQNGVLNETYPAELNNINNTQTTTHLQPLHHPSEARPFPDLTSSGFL

The target of assay [15] is Peroxisome proliferator-activated receptor gamma (Homo sapiens) (UniProt P37231). As to the kind of experiment: qHTS assay to identify small molecule agonists of the peroxisome proliferator-activated receptor gamma (PPARg) signaling pathway (AID 743094; active = well fitted activation curve with a large enough effect in the signal ratio in the repeat runs, not every such curve was filed as active; the % refers to the signal ratio). The gist of the method:
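Compounds dissolved in DMSO were added to PPARg UAS-bla HEK293H cells for 17 h at 37C, and reporter expression was quantified by fluorescence intensity after 1 h with LiveBLAzer B/G FRET substrate.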

Assay [16] shares this target. As to the kind of experiment: qHTS assay to identify small molecule antagonists of the peroxisome proliferator-activated receptor gamma (PPARg) signaling pathway (AID 743191; calls by dose curve; also: series mostly up to about 63 µM; nearly all actives have a fitted effect of over 30% in size). The gist of the method:
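GeneBLAzer PPARg UAS-bla HEK293H cells, 5 h post-plating, exposed to compounds 17 h at 37C. LiveBLAzer B/G FRET substrate added for 1 h at room temperature; beta-lactamase reporter read by fluorescence intensity.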

For assay [17], the target named is Peroxisome proliferator-activated receptor delta (Homo sapiens) (UniProt Q03181). Briefly: qHTS assay to identify small molecule agonists of the peroxisome proliferator-activated receptor delta (PPARd) signaling pathway (AID 743212; calls by dose curve). In outline: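 GeneBLAzer UAS-bla HEK293H cells carrying a PPARδ construct were exposed to compounds at 37 °C. Beta-lactamase activity was read by FRET fluorescence after 2 h at room temperature with LiveBLAzer B/G substrate.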
Peroxisome proliferator-activated receptor delta (Homo sapiens), sequence (Q03181 whole entry, looked up): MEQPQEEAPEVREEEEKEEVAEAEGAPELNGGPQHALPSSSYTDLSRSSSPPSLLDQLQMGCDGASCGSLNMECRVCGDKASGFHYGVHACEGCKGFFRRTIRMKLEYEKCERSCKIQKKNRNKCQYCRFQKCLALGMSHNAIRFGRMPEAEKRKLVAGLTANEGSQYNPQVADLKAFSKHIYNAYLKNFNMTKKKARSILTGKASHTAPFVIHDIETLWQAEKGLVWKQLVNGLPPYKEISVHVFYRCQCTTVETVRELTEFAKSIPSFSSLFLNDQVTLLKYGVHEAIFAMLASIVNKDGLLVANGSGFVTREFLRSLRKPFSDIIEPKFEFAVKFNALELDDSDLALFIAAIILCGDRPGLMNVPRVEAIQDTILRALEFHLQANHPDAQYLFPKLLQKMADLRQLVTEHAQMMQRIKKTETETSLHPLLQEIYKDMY

The target is the same in assay [18]. As to the kind of experiment: qHTS assay to identify small molecule antagonists of the peroxisome proliferator-activated receptor delta (PPARd) signaling pathway (AID 743215; active = well fitted inhibition curve with a large enough effect in the signal ratio in the repeat runs, not every such curve was filed as active; the % refers to the signal ratio;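 also: cells stimulated with agonist L165041 at 300 nM final during compound exposure; series mostly up to about 62 µM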). In outline:
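HEK293H UAS-bla, PPARd; agonist L165041 300 nM final with cpd in DMSO; 37 C 17 h; FRET substrate, RT 2 h; fluorescence intensity.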

A short description of assay [19]: qHTS assay to identify small molecule that activate the aryl hydrocarbon receptor (AhR) signaling pathway - cell viability counter screen (AID 743086).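 Also: HepG2 liver cells carrying the AhR DRE luciferase reporter; series mostly up to about 70 µM; nearly all actives have a fitted effect of over 45% in size.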 The gist of the method: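 HepG2-AhR-luc (HG2L7.5c1) cells, 4000/well, treated 24 h at 37 C with compound; viability measured as CellTiter-Fluor fluorescence after 30 min in the same wells as the luciferase read.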

A short description of assay [20]: qHTS assay to identify small molecule antagonists of the peroxisome proliferator-activated receptor delta (PPARd) signaling pathway - cell viability counter screen (AID 743213). Also: nearly all actives have a fitted effect of over 50% in size. The gist of the method:
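HEK293H PPARd UAS-bla cells, 5 h pre-incubation, compound + L165041 300 nM final, 17 h 37 C; B/G FRET substrate 2 h RT; then CellTiter-Glo 30 min RT, luminescence.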

Where “and” joins values, the source holds several entries; their conditions need not be identical. Identical values can stand only once. Inconclusive results are not listed. Some structures have more than one record in an assay (separate samples or runs), and their calls can disagree. Calls of active or inactive are those of the source. Unless noted, calls follow the shape of the dose curve; as a rule, active = well fitted curve in the direction sought with a large enough effect in the repeat runs; inconclusive = weak or mixed curves; inactive = no such curve, though single readings can be large; an effect the other way counts as inactive or inconclusive.

Bile acid receptor (Homo sapiens), sequence (Q96RI1 whole entry, looked up): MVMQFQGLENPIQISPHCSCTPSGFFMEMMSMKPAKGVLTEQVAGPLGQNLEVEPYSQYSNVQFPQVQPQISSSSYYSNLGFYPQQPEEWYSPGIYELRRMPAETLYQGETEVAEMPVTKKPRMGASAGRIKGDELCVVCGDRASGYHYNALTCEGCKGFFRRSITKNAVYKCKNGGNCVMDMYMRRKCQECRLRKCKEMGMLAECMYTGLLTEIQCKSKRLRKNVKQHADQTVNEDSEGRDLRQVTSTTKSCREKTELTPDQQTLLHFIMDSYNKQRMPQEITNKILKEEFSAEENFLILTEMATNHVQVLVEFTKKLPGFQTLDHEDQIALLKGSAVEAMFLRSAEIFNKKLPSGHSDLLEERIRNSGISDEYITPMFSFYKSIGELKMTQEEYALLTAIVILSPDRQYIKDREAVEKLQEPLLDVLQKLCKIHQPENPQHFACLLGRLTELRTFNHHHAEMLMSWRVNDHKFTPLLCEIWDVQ
Vitamin D3 receptor (Homo sapiens), sequence (P11473 whole entry, looked up): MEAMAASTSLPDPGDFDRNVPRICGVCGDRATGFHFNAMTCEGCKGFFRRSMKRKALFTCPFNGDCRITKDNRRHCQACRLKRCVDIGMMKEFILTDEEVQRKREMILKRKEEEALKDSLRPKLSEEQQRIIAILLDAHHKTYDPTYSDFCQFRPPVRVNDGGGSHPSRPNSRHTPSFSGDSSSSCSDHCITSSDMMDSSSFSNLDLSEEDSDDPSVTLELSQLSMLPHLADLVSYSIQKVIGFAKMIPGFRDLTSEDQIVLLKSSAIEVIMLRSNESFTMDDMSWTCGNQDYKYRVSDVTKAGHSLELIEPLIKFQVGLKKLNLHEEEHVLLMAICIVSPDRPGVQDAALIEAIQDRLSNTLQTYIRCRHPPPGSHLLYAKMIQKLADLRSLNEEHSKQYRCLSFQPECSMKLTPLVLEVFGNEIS
Peroxisome proliferator-activated receptor gamma (Homo sapiens), sequence (P37231 whole entry, looked up): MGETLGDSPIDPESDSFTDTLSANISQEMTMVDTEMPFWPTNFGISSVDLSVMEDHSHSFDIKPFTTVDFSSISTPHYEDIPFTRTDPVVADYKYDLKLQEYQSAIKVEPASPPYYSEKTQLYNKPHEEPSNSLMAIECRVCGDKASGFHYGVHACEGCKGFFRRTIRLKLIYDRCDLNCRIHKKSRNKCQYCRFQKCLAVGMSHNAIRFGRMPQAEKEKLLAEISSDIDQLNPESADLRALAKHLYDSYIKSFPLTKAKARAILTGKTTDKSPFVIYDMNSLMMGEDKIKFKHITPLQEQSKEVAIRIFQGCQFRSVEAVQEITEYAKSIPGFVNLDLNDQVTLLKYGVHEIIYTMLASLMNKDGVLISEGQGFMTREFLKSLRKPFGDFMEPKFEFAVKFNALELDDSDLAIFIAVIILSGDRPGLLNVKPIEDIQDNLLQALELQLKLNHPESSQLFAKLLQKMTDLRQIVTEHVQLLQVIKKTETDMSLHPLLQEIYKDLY

As to `O=C(O)Cc1c[nH]c2ccccc12`, the Potency entry in [1], in assay [2], in assay [3], in assay [4], in assay [5] and in assay [6] was “inactive” throughout. The Potency result in [7], in [8], in assay [9], in assay [10] and in [12] was “inactive” each time. In assay [11], the outcome was inactive.
As to `C=C(C)CC(C)(C)C`, the Potency entry in assay [1], in assay [2], in assay [3], in assay [4], in assay [5] and in assay [6] was “inactive” throughout. For the same molecule, the Potency result in assay [7], in assay [8], in assay [9], in [10] and in assay [12] was “inactive” throughout. Also, the molecule was classed as inactive in [11].
On to `CC(O)CNCC(C)O` (configuration not stated), for which the Potency result in [13], in [14], in assay [15], in [16], in assay [1] and in assay [3] was “inactive” each time. Also, the Potency result in [4], in assay [5], in assay [6], in assay [17], in [18] and in assay [8] was “inactive” in each case. Besides, the Potency entry in assay [10] and in assay [12] was “inactive” throughout. The molecule was called inactive in assay [11].
Turning to `OCCOCCOCCOCCOCCO`, the Potency entry in [13], in assay [19], in assay [1], in assay [2], in assay [3] and in assay [4] was “inactive” throughout. Also, the Potency entry in assay [5], in assay [6], in assay [8], in assay [10] and in assay [12] was “inactive” throughout. The outcome in assay [11] was inactive.
As to `C[Si](C)(C)N[Si](C)(C)C`, the Potency result in assay [13], in assay [14], in assay [15], in assay [16], in assay [1] and in assay [2] was “inactive” each time. For the same molecule, the Potency result in assay [3], in assay [4], in assay [6], in assay [20], in assay [8] and in assay [10] was “inactive” each time. Also, in assay [11], the call was inactive.
As for `OCC(CO)(CO)CO`, the Potency entry in [13], in assay [14], in assay [15], in assay [16], in [1] and in [2] was “inactive” each time. Besides, the Potency entry in assay [3], in assay [4], in assay [6], in [17], in [18] and in [8] was “inactive” each time. The Potency entry in [10] and in [12] was “inactive” throughout. Besides, the call in assay [11] was inactive.
Turning to `COc1ccc2cc3[n+](cc2c1OC)CCc1cc2c(cc1-3)OCO2`, the Potency entry is “inactive and 48.9 µM (active)” in [13]; 2.45 µM (active) and 5.96 µM (active) in [2]. For the same molecule, the Potency entry in [15], in assay [1], in assay [3], in [4], in [5] and in assay [6] was “inactive” throughout. The Potency result in [17], in [20], in assay [18], in [7], in [8] and in [9] was “inactive” throughout. In addition, the Potency entry in [10] and in [12] was “inactive” in each case.
For `NC(N)=S`, the Potency entry in assay [13], in [14], in [15], in [16], in [1] and in assay [2] was “inactive” each time. The Potency result in assay [3], in assay [4], in assay [6], in assay [7], in assay [8] and in [9] was “inactive” each time. Further, the Potency entry in assay [10] and in [12] was “inactive” throughout. For the same molecule, the outcome in assay [11] was inactive.
As to `CCCOCC(C)O` (configuration not stated), the Potency entry in [13], in assay [14], in assay [15], in assay [16], in assay [1] and in [2] was “inactive” in each case. Further, the Potency result in assay [3], in assay [4], in assay [6], in [17], in assay [18] and in assay [8] was “inactive” in each case. Also, the Potency entry in assay [10] and in [12] was “inactive” each time. The outcome in assay [11] was inactive.
Regarding `Cc1cc(C)cc(O)c1`, the Potency entry in assay [13], in [14], in assay [15], in assay [1], in assay [2] and in assay [3] was “inactive” throughout. Moreover, the Potency entry in assay [4], in assay [6], in [17], in assay [20], in assay [18] and in [8] was “inactive” throughout. For the same molecule, the Potency result in assay [10] and in assay [12] was “inactive” each time. For the same molecule, the call in assay [11] was inactive.
With `CC(=O)c1nccs1`, the Potency result in assay [13], in assay [19], in assay [15], in [16], in [1] and in [2] was “inactive” each time. Also, the Potency result in assay [3], in [4], in [5], in [6], in [17] and in assay [20] was “inactive” in each case. Also, the Potency result in [18], in assay [8], in assay [10] and in [12] was “inactive” in each case. The result in [11] was inactive.
